FUS suppressor = rescues growth of FUS-expressing yeast; S. cerevisiae FUS-expressing, growth rescue, OD600, 24 h; Potency, µM (highest dose often 76.6 µM), usual class: activators; 0.24% of 390,000 active; note: nearly all actives have a fitted effect of over 55% in size
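Read-out: OD at 600 nm after 24hr at 30C, reporting rescue of FUS-induced yeast toxicity. Cells at OD 0.005 in galactose (2%) minimal medium; compounds tested in a dilution series; CP55940 titration from 92uM final as control.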
Glioma ERSR ind = ER stress response induction in glioma | U87-MG GRP78 promoter luciferase reporter, 16 h | Potency, µM, most hits filed as activators | 0.02% of 420,000 active; note: series mostly up to about 76 µM; nearly all actives have a fitted effect of over 35% in size
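Stably transfected U87-MG glioma cells carrying a GRP78-based luciferase sensor; 16 h compound incubation. Luminescence end-point read 10 min after Bright-Glo addition at room temperature.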
aSyn rescue = inhibitors of alpha-synuclein toxicity in yeast; Yeast expressing alpha-synuclein, growth rescue, BacTiter-Glo, 24 h; Potency, µM (titrated, usually from 46.1 µM), hits mostly activators; 0.14% of 370,000 active; AID 652106; note: nearly all actives have a fitted effect of over 65% in size
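Rescue of yeast growth: cells expressing toxic alpha-synuclein, induced in galactose at OD600 0.02, incubated with compound 24 h at 30 C. ATP luminescence quantified growth; inhibitors of toxicity appear as activators.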
MBNL1 CUG block = inhibitors of human MBNL1 binding to CUG repeat RNA; TR-FRET MBNL1-His/biotin-(CUG)12 binding, 665/545 ratio; AID 2675; Potency, µM (highest dose often 57.5 µM), most hits filed as inhibitors; 0.036% of 280,000 active; Q9NR56; active = well fitted inhibition curve with a large enough effect in the signal ratio, with a control signal flat, not every such curve was filed as active; inconclusive = small, poorly fitted or top-dose-only effect, or effect the other way, or a change in a side signal; inactive = no such curve, though single readings can be large or run the other way; the % refers to the signal ratio
Target sequence (Q9NR56 whole entry, looked up): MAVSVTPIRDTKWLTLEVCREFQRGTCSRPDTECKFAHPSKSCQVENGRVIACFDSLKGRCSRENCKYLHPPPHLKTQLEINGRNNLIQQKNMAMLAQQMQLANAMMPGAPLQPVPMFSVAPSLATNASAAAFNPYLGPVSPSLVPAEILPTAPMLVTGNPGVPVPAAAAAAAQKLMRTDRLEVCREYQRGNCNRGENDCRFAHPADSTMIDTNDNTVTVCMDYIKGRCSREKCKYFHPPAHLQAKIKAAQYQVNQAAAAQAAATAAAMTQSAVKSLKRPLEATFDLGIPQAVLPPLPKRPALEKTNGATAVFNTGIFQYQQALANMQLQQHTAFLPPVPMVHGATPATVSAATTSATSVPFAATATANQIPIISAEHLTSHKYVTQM
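His-tagged MBNL1 binding to biotinylated (CUG)12 RNA was measured by TR-FRET using terbium anti-His antibody (0.055 ng/ul final) and streptavidin-XL665 (5 nM final). Compounds were titrated 92 nM to 58 uM; 60 min at room temperature.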
Abeta rescue = restores growth of yeast expressing A-beta42 peptide | yeast expressing A-beta42, growth rescue, OD600, 48 h; response scale: 0% DMSO, 100% iron-clioquinol control | Potency, µM (top dose mostly 46.1 µM), most hits filed as activators | 0.063% of 410,000 active | AID 1347071; note: nearly all actives have a fitted effect of over 55% in size
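Yeast A-beta toxicity model in growth medium with pinned compounds, 48 h at 30 C; growth read as absorbance at 600 nm. Normalized to FeCl3/clioquinol equimolar mix (positive) and DMSO (negative).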
TDP43 rescue = rescues yeast growth from TDP-43 toxicity; TDP-43 expressing yeast growth rescue, BacTiter-Glo, 24 h; 1.8% of 410,000 active; AID 652104; Potency, µM (top dose mostly 46.1 µM), usual class: activators; note: nearly all actives have a fitted effect of over 50% in size
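Readout is BacTiter-Glo luminescence of cell growth, so inhibitors register as activators. TDP-43-expressing yeast at OD600=0.02 in galactose medium, after raffinose pregrowth to mid-log, were incubated with compound for 24 hr at 30 deg C.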
Hits are given with their value; - = inactive; ? = inconclusive; . = no result shown; [ ] = dose if it differs, or a comment. Hits are enriched below; roughly 2% of the tested compounds scored in any of these assays. Unless noted, calls come from the whole dose curve; as a rule, active = well fitted curve in the direction sought with a large enough effect; inconclusive = small, poorly fitted or top-dose-only effect, or another doubt; inactive = no such curve, though single readings can be large; an effect the other way counts as inactive or inconclusive.

SMILES	FUS suppressor	Glioma ERSR ind	aSyn rescue	MBNL1 CUG block	Abeta rescue	TDP43 rescue
O=C(NCc1cccnc1)c1cnn(-c2nccc(-c3cccs3)n2)c1C1CC1	.	-	.	.	.	.
Nc1nc(CSc2nc3ccccc3s2)nc(Nc2ccccc2)n1	.	.	.	-	.	.
O=C1NC(c2ccccc2)=C(c2ccc3ccccc3n2)C(c2ccccc2)N1 (configuration not stated)	-	-	-	-	-	-
CCN(CC)C(=O)CC[C@H]1CC[C@]2(CCCN(C(=O)c3ccc4ccccc4n3)C2)O1	-	.	.	.	.	.
COc1ccc(N2CCN(c3ncnc4scc(-c5ccc(F)cc5)c34)CC2)cc1	-	-	-	-	-	13µM
O=C(O)c1ccc2c(c1Nc1ccccc1)C(=O)c1ccccc1C2=O	-	-	13µM	?	-	-
CSc1ncc(Cl)c(C(=O)Nc2cccc(Cl)c2)n1	-	-	-	-	-	22µM
COC(=O)c1cc(NC(=O)Cn2ncc3c2-c2ccccc2OC3)cc(C(=O)OC)c1	-	-	.	.	-	-
CC(C)c1c(C(=O)NCc2ccncc2)cnn1-c1nccc(-c2cccs2)n1	.	-	.	.	.	.
Cc1[nH]n(-c2ccccc2)c(=O)c1C=Nc1cccc2cccnc12	.	-	-	.	-	22µM
CCOC(=O)C1CCCCN1Cc1nc(N2CCN(C(C)=O)CC2)c2ccccc2n1 (configuration not stated)	.	-	.	.	.	.
O=C1C=C(c2ccc(CO)cc2)C[C@@H](c2ccc(F)cc2)C1	-	-	-	.	-	35µM
CC(=O)N[C@@H](C)C(=O)NCC1Cc2cccc(-c3ccccc3C(F)(F)F)c2O1 (some centres not stated)	.	-	.	.	.	.
CCOc1cc(C2NN=C(c3ccccc3)S2)ccc1OCc1ccccc1Cl (configuration not stated)	-	-	-	-	-	10µM
COc1ccc(N2CCN(C(=O)CSc3nnc4c(C)cc5ccc(C)c(C)c5n34)CC2)cc1	?	-	-	-	-	14.1µM
CN(CCNC(=O)c1cc2c(=O)n(C)c3ccccc3c2n1C)Cc1ccccc1	-	-	?	-	-	-
S=C(NCc1ccco1)N1CCN(c2cccc(Cl)c2)CC1	-	-	-	-	13µM	-
NNC(=O)c1cc(-c2cccs2)nc2ccccc12	-	-	-	-	-	-
O=C(OCc1ccc([N+](=O)[O-])cc1)C1CCN(S(=O)(=O)c2ccccc2)CC1	-	-	-	.	-	10µM
CN(C)c1ccc(C(C[N+](=O)[O-])c2c(N)n(C)c(=O)n(C)c2=O)c(F)c1C#N (configuration not stated)	-	-	-	-	-	-
N#Cc1ncc(C(F)(F)F)cc1Sc1ccc(N)cc1	-	-	-	-	?	14µM
O=C(c1ccc(F)cc1)c1ccc(CN2C(=O)c3ccccc3C2=O)o1	-	-	-	-	-	13µM
Cc1ccc(-c2cc(N)n[nH]2)cc1	28µM	-	-	-	-	-
CCOC(=O)c1cccc(N2C(=O)c3ccccc3S2(=O)=O)c1	-	-	.	-	-	11.2µM
Oc1c(-c2cc(-c3ccco3)[nH]n2)ccc2ccccc12	-	-	-	-	-	10µM
SMILES	FUS suppressor	Glioma ERSR ind	aSyn rescue	MBNL1 CUG block	Abeta rescue	TDP43 rescue
COc1ccc(NC(=O)COC(=O)/C=C/C(=O)OCC(=O)Nc2ccc(OC)c(Cl)c2)cc1Cl	.	-	-	.	-	-
CC(=O)N1CCN(c2nc(CC(C)C)c3c(c2C#N)CCC3)CC1	-	-	-	-	-	-
S=C(NC1CCCCC1)NC1CC2C=CC1C2 (configuration not stated)	-	-	-	-	11.2µM	-[1.82 µM]
COc1cccc(Cn2nc(SC)c(S(=O)(=O)c3ccccc3)c2N(C(C)=O)C(C)=O)c1	-	-	.	.	-	20µM
COCc1ccc(CN2Cc3ccccc3OC(c3ccccc3F)C2)o1 (configuration not stated)	.	-	.	.	.	.
CCOc1ccc(C(=O)Nc2cccc(-c3ccc(N4CCOCC4)nn3)c2)cc1OCC	-	-	-	.	-	-
COC(=O)N1C(=O)[C@](c2ccccc2)(C(C)C)N1C(=O)OC	-	-	-	-	-	10µM
COC(=O)c1sccc1NC(=O)Nc1ccc(C)cc1C	-	-	-	-	-	13µM
COc1ccccc1N1CCN(c2nc(CNC(=O)c3sc(C)nc3C)nc3ccccc23)CC1	.	-	.	.	.	.
Clc1ccc(-n2cccc2CN2CCc3nnc(Cc4ccccc4)n3CC2)nc1	.	-	.	.	.	.
CC[C@@H](CCCCCCCn1ccc2ccccc21)CCC(=O)N(c1ccccc1)c1ccccc1	-	.	.	.	.	.
CCCC(=O)OC12CCCN(C1)/C(=C/c1cccc(N(C)C)c1)C2 (configuration not stated)	-	.	.	.	.	.
COC(=O)N1C(=O)[C@](Cc2ccccc2)(c2ccccc2)N1C(=O)OC	-	-	-	-	-	17.8µM
C=CCNC(=S)NC(=O)c1ccc(C)c(Br)c1	-	-	-	-	10µM	?
O=C(CCCc1cccs1)Nc1nc2c(s1)CCCC2	-	-	-	-	?	13µM
Oc1c(N=Nc2nn[nH]n2)ccc2ccccc12	?	-	-	.	-	35.5µM
Cc1ccc(C(=O)OCC(=O)NC2CCCC(C)C2C)s1 (configuration not stated)	-	-	-	.	-	?
CCC(C#Cc1ccccc1)N(C)C(N)=NC(=O)/C=C/c1ccccc1 (configuration not stated)	-	.	.	.	.	.
COc1ccc(C=O)cc1COc1ccc2c(c1)OCO2	-	-	-	.	-	14µM
Nc1ncnc2c1ncn2[C@H]1CC[C@@H](CO)O1	-	-	-	.	-	13µM
CCc1ccc2occ(CC(=O)NCc3ccccc3)c2c1	-	-	.	.	-	11µM
Cc1cc(SCc2cc(=O)n3ccsc3n2)nc2ccccc12	-	-	-	.	-	11.2µM
COc1cc(=O)n2c(c1C(=O)NC(C)c1ccco1)CCN(C(=O)c1ccc3c(c1)OCCO3)CC2 (configuration not stated)	.	-	.	.	.	.
CCn1nc(C)cc1C(=O)NCCN1Cc2ccccc2OC(c2ccccc2F)C1 (configuration not stated)	.	-	.	.	.	.
